# Laboratory results taken from publication PMC8384837, “Expanding the binding specificity for RNA recognition by a PUF domain”.
# Positions count from the first letter of the chain named.
# Legend:
# Experiment in all cases: yeast three-hybrid, YBZ-1, SC-Leu-His + 0.5 mM 3-AT, 4 days
# Conditions in all cases: tags: N-Gal4 AD-HA kept; label: inside an RPR1-promoter hybrid RNA with tandem MS2 sites; ssRNA
# [1] = target: PUM1 PUF domain R3-SPS (Homo sapiens, UniProt Q14671 828-1176, C935S;R936P;Q939S)
# Method in brief: (§1)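 The interaction score is the logarithmic change in variant frequency from input to selection. It uses log2, with a pseudocount of 1 for absent variants, and frequencies came from PCR-amplified, Illumina-sequenced repeat regions. The libraries were Pumilio-1 PUF domains randomized at the three base-contacting residues per repeat, co-expressed with matching RNA elements in strain YBZ-1 (LexA–MS2 coat fusion, HIS3 reporter). Plating lasted four days on SC-Leu (input) or SC-Leu-His + 0.5 mM 3-AT (selection).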
# [2] = target: PUM1 PUF domain R3-LFV (Homo sapiens, UniProt Q14671 828-1176, C935L;R936F;Q939V)
# Method in brief: as §1
# [3] = target: PUM1 PUF domain R3-LRS (Homo sapiens, UniProt Q14671 828-1176, C935L;Q939S)
# Method in brief: as §1
# [4] = target: PUM1 PUF domain R1-GRR (Homo sapiens, UniProt Q14671 828-1176, S863G;Q867R)
# Method in brief: as §1
# [5] = target: PUM1 PUF domain R8-RRI (Homo sapiens, UniProt Q14671 828-1176, N1122R;Y1123R;Q1126I)
# Method in brief: as §1
# [6] = target: PUM1 PUF domain R8-HYL (Homo sapiens, UniProt Q14671 828-1176, N1122H;Q1126L)
# Method in brief: as §1
# [7] = target: T1, PUM1 PUF domain R6-SWK (Homo sapiens, UniProt Q14671 828-1176, N1043S;Y1044W;Q1047K)
# T1 sequence: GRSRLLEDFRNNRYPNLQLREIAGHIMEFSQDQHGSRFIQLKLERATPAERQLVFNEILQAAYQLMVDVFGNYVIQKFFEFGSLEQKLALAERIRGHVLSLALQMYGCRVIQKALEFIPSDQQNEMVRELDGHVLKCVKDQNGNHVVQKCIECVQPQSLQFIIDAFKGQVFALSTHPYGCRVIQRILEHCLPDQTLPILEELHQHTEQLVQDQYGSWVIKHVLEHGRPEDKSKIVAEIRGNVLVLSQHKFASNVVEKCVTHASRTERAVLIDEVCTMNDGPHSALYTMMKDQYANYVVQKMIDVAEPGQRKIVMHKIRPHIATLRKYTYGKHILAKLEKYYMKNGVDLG
# Method in brief: as §1
# [8] = target: PUM1 PUF domain R5-FRD (Homo sapiens, UniProt Q14671 828-1176, C1007F;Q1011D)
# Method in brief: as §1
# [9] = target: T2, PUM1 PUF domain R6-RHR (Homo sapiens, UniProt Q14671 828-1176, N1043R;Y1044H;Q1047R)
# T2 sequence: T1 sequence with S216R, W217H, K220R
# Method in brief: as §1
# [10] = target: PUM1 PUF domain R1-NIG (Homo sapiens, UniProt Q14671 828-1176, S863N;R864I;Q867G)
# Method in brief: as §1
sequence,measurement,setting,value
GGCUAGAACUAGUGGAUCCCCCGGCGCCCGGCGGCUCGAGCCCGGGUAAGUGUAAUUAGUCUGCAUGCCGCCGGGCGCCAUGCCUGCAGGUCGACUCUAGAAAACAUG,binding signal,[1],1.47 log2 enrichment (interaction score)
same,binding signal,[2],4.09 log2 enrichment (interaction score)
same,binding signal,[3],1.26 log2 enrichment (interaction score)
GGCUAGAACUAGUGGAUCCCCCGGCGCCCGGCGGCUCGAGCCCGGGUAAGUGUAAAUGGUCUGCAUGCCGCCGGGCGCCAUGCCUGCAGGUCGACUCUAGAAAACAUG,binding signal,[4],1.78 log2 enrichment (interaction score)
GGCUAGAACUAGUGGAUCCCCCGGCGCCCGGCGGCUCGAGCCCGGGUAAGUGUAACUAGUCUGCAUGCCGCCGGGCGCCAUGCCUGCAGGUCGACUCUAGAAAACAUG,binding signal,[2],2.66 log2 enrichment (interaction score)
GGCUAGAACUAGUGGAUCCCCCGGCGCCCGGCGGCUCGAGCCCGGGUAAGCGUAAAUAGUCUGCAUGCCGCCGGGCGCCAUGCCUGCAGGUCGACUCUAGAAAACAUG,binding signal,[5],2.58 log2 enrichment (interaction score)
same,binding signal,[6],2.26 log2 enrichment (interaction score)
GGCUAGAACUAGUGGAUCCCCCGGCGCCCGGCGGCUCGAGCCCGGGUAAGUGUAAAUAGUCUGCAUGCCGCCGGGCGCCAUGCCUGCAGGUCGACUCUAGAAAACAUG,binding signal,[7],6.97 log2 enrichment (interaction score)
same,binding signal,[1],3.13 log2 enrichment (interaction score)
same,binding signal,[8],1.06 log2 enrichment (interaction score)
same,binding signal,[5],1.24 log2 enrichment (interaction score)
same,binding signal,[2],3.48 log2 enrichment (interaction score)
same,binding signal,[9],3.36 log2 enrichment (interaction score)
GGCUAGAACUAGUGGAUCCCCCGGCGCCCGGCGGCUCGAGCCCGGGUAAGUGUAAAUCGUCUGCAUGCCGCCGGGCGCCAUGCCUGCAGGUCGACUCUAGAAAACAUG,binding signal,[4],3.99 log2 enrichment (interaction score)
GGCUAGAACUAGUGGAUCCCCCGGCGCCCGGCGGCUCGAGCCCGGGUAAGUGUAAGUAGUCUGCAUGCCGCCGGGCGCCAUGCCUGCAGGUCGACUCUAGAAAACAUG,binding signal,[2],5.59 log2 enrichment (interaction score)
same,binding signal,[3],4.15 log2 enrichment (interaction score)
GGCUAGAACUAGUGGAUCCCCCGGCGCCCGGCGGCUCGAGCCCGGGUAAGUGUAAAUUGUCUGCAUGCCGCCGGGCGCCAUGCCUGCAGGUCGACUCUAGAAAACAUG,binding signal,[10],3.06 log2 enrichment (interaction score)
same,binding signal,[4],2.59 log2 enrichment (interaction score)
GGCUAGAACUAGUGGAUCCCCCGGCGCCCGGCGGCUCGAGCCCGGGUAAGUGUCAAUAGUCUGCAUGCCGCCGGGCGCCAUGCCUGCAGGUCGACUCUAGAAAACAUG,binding signal,[8],2.84 log2 enrichment (interaction score)
GGCUAGAACUAGUGGAUCCCCCGGCGCCCGGCGGCUCGAGCCCGGGUAAGUGAAAAUAGUCUGCAUGCCGCCGGGCGCCAUGCCUGCAGGUCGACUCUAGAAAACAUG,binding signal,[7],1.25 log2 enrichment (interaction score)
same,binding signal,[9],1.86 log2 enrichment (interaction score)
